The supplement of paper PMC11417369
The full ranking holds about 25,000 sequences; the median of “ln(normalized median fluorescence intensity)” is about 9.7, and the highest 2% start at about 11. The sample as a whole holds a higher share of the highest values than the screen did.

System: PfAP2-HC AP2 domain (GST-tagged)
Test: gcPBM binding intensity (ln(normalized median fluorescence intensity)); higher = stronger DNA binding
In short: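 The binding buffer was 1× PBS containing 1% milk, 0.2 mg/ml BSA, 0.5% salmon testes DNA and 0.03% Triton X-100. In it, GST-tagged P. falciparum DNA-binding domains expressed in E. coli were applied for 1 h to an Agilent 4 × 180k array of primer-extended double-stranded 36-bp intergenic genomic probes plus negative controls. Binding intensity, read with Alexa488 anti-GST antibody and a 488 nm scan, is the highest Masliner-normalised natural-log median intensity across replicate spots of either probe orientation.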

Sequence | gcPBM binding intensity (ln)
GAAATATTTAGACACACACACAAACATATAAATATA [CACACA_site6980] | 11.1
GAAGTATTATTAAAGCTGCACTTTTCTAAAATAAAC [GTGCAC_site9429] | 9.5
CCATTTACATTGTGAAGTACTAAAAAAAAATGTAGA [XGTACX_site7882] | 9.48
AACATATAAAAATATGCACACACAGGAATACAAACA [CACACA_site8127] | 11.2
TTATGTAAAAAAAAAAAAAAAAAAAAAAAAAAAAAA [CACACA_negctrl_site984] | 9.05
AAATACTTATTCGTGGTGCAACAATTTTAAAAATTA | 9.49
ATTGCATTTGTAGATAATACAATATGGATTGTTATA [CACACA_negctrl_site1749] | 9.44
TACACGCAGAAACACACACACACACCCATATATATA [CACACA_site637] | 11.4
ACCGTGGGAGGACACACACACACACCCACATATATA [CACACA_site4339] | 10.8
ACATGTGAACATTCAATGCACACGATGTAATTATAC [CACACA_site14] | 9.84
AGTATACATATATATACACACACATATATATATATA [CACACA_site7883] | 9.87
AAAAGAAAAAGAAAAACACACATAAATATAAATATA [CACACA_site1879] | 10.2
TATATAAATAAACACACACACACCTTATAATTATTA [CACACA_site9345] | 10.5
TTGTGATTATATAATCGTACATAATTTTAATCACAC [XGTACX_site398] | 9.58
TCATAGTAGAAACACACACACACACCCATATATATA [CACACA_site1737] | 11.3
AAAAAAATAAAGGATATACACACTAATTATATATAT [CACACA_site2812] | 9.81
AAAAAAAAAAGACACACACACACACTAATACATACA [CACACA_site6473] | 11.4
AAAAAAGTTGTATTTGCACACATAAAAAAAAGATAT [CACACA_site3839] | 9.93
AAAAAAAAAAAACACACACACACATTCAATATAAAA [CACACA_site40] | 10.4
ACAGTATATTAAAAAATACACACGTATTATATCTAC [CACACA_site2640] | 9.83

Sequence | gcPBM binding intensity (ln)
TAAAATATATAAAACTGTACATTTTAAAGGCACAAC [XGTACX_site8342] | 9.98
AAAAAAAAAAAACACACACACACACCCATATACATA [CACACA_site2664] | 11
AACTTTGGCAAACACACACACACACCCACACCCACA [CACACA_site588] | 10.5
AATATATATATAAATAATATACCTATATATTTTTTG [XGTACX_negctrl_site407] | 9.61
TAAGTATACTCATACACACACACACTAGAAAAAAAA [CACACA_site4397] | 10.4
CATATACATACACATACACACATACACCCATACACA [CACACA_site8514] | 10.2
ATTATGCACCAACACACACACACACTCCTAAAAAAT [CACACA_site8822] | 11
CTATGAACACACACATGTACATATATTAACTCGCTA [XGTACX_site8805] | 9.98
TACATACACGGACACACACACATATATATATATATA [CACACA_site5883] | 10.7
AAAAAAAACGCACATACACACACACCCATATATATA [CACACA_site9118] | 10.4
AATAGTAAAAGATATACACACACCAAAAAATATAAT [CACACA_site5293] | 10.3
AGAGAATAAATATAAAGTACATATATAAATATATAT [XGTACX_site5055] | 9.7
AATAAATATATATTCACACACAAACATATATATATA [CACACA_site4023] | 10
AAATATATATATATAATACACACTAAAGTAACATAA [CACACA_site2870] | 10
TATACACCCAGACACACACACACACCCAAAAAAAAA [CACACA_site497] | 10.9
TAAAAAAAAAAAAATACACACACACCGATATATATA [CACACA_site8498] | 10.7
AAGTAAAAAAATAGCACACACACAAAAACACAGACA [CACACA_site4839] | 10.7
TATATAACTAAAATAACACACATATATAAAAATATA [CACACA_site7416] | 9.88
TATAATTATATAAATTGTACATAAAAAGTTTTTACT [XGTACX_site3621] | 9.45
ATAATCCTTAAACACACACACACACTAATAAATAAA [CACACA_site8052] | 10.8

Sequence | gcPBM binding intensity (ln)
AAAAAAAAAAGACACACACACATATTTATTTATATA [CACACA_site6484] | 10.4
CAATCAAATGGACACACACACACCTAAACATAAAAG [CACACA_site5524] | 10.5
TATAAACACCCATATAAACACACATACATACATACA [CACACA_site8791] | 10.2
TGGTAATACCCATACACACACACATACCCATATATA [CACACA_site5509] | 10.3
TATAAAACAAATATATGTACATATCATAGTATAATA [XGTACX_site2965] | 9.75
TAAATAAAAAGACACACACACATATTTATATTTATA [CACACA_site7135] | 10.4
CACAGATAAATTAACACACACACACCGATATATATA [CACACA_site6049] | 10.5
AAAATACACGCATACACACACACACCCACCCATATA [CACACA_site639] | 11.5
AAAAAAAAAAAGAAGGAAACATTTGACCAAAAATAT [GTGCAC_negctrl_site404] | 9.58
AAAAAATTTATAAAAGCACACAAAATAAAAAAAAAT [CACACA_site8420] | 9.78
TTTTAAATTTAATTTACACACTTTTCATAGCATTGA [CACACA_site3794] | 9.61
AAAACACCCAAACACACACACACATATATATATATA [CACACA_site9119] | 10.8
ATTAGTGACATTATTACACACAAAAGAAAACAGAAA [CACACA_site3984] | 9.99
ATTTTTTCTTTTCGATGTACCCTTCTTATTCTTTAT [XGTACX_site3782] | 10.1
TTTATTAATGGACACACACACACACCCAAAATAAAA [CACACA_site4294] | 10.5
TTTATTTATTAATACACACACACACCCAGACAAAAT [CACACA_site4292] | 11.3
ATTATTTACCACAACACACAAATATTTACCAATCAT [CACACA_site5472] | 10.5
ATAAATAATATAAATACACACTAAAAAAAATATATA [CACACA_site4456] | 9.88
ATTATTTAAATTTAACGTACGGAATAAGACATAGAT [XGTACX_site8622] | 9.79
TACACCCATGGACACACACACACGCATAAAAAAAAA [CACACA_site4933] | 10.7
